Results: ChEMBL document CHEMBL1157539, “Thousands of chemical starting points for antimalarial lead identification” (Nature, 2010)

These compounds were tested on HepG2 (assay: GSK_TCMDC: Percent inhibition of human HepG2 cell line. Test compounds present at 10uM.).
Assay type: functional
Compound O=C(C=Cc1ccc(-c2nc3ccccc3[nH]2)cc1)NC1CCN(Cc2ccccc2)CC1 has an Inhibition of 15%.
O=[N+]([O-])c1cccc(Nc2nccc(-c3cnn4ncccc34)n2)c1 showed an Inhibition of 33%.
Cl.Oc1ccc(Nc2nc(NCC3CCCO3)c3ccccc3n2)cc1 (configuration not stated) gave an Inhibition of 7%.
In the case of O=C(Nc1cccc(C(F)(F)F)c1)c1cccc(S(=O)(=O)NCC2CCCN2CC2CCCCC2)c1.O=C(O)C(F)(F)F (configuration not stated), the Inhibition is reported as 6%.
Compound Cc1ccc2nc(C)cc(N/N=C/c3ccc([N+](=O)[O-])o3)c2c1 has an Inhibition of 15%.
In the case of COc1cc(-c2nnc(SCC(=O)Nc3cc(C)on3)n2C)cc(OC)c1O, the Inhibition is reported as 2%.
CC(C)(C(=O)Nc1ccc(C2CCC(NCC3CC3)CC2)c(Cl)c1)c1cccc(OC(F)F)c1 (configuration not stated) showed an Inhibition of 34%.
COc1ccc(-c2nc(NC(=O)CS(=O)(=O)c3ccc(OC)cc3)sc2C)cc1 showed an Inhibition of 6%.
O=C(O)C(F)(F)F.O=S(=O)(NCCN1CCCC1)c1cccc(-c2ccc(CNCc3ccccc3)cc2)c1 was tested, and the Inhibition was 54%.
In the case of Cn1cccc1C(=O)Nc1cccc(-c2nn3ccccc3c2-c2ccnc(Nc3ccc4c(c3)OCCO4)n2)c1, the Inhibition is reported as 12%.
In the case of CCN(CC)c1ccc(C(c2ccc(N(CC)CC)cc2)c2cccc([N+](=O)[O-])c2)cc1, the Inhibition is reported as 39%.
Cc1ccc(NC(=O)c2ccc3nccnc3c2)cc1OC1CCN(Cc2ccc(F)cc2)CC1.O=C(O)C(F)(F)F was tested, and the Inhibition was 16%.
For COc1ccccc1C1CN(Cc2coc3ccccc3c2=O)Cc2ccccc2O1 (configuration not stated), the Inhibition was 4%.
Br.CCCCCCCCn1c2c(c(=N)c3c1CCC3)CCCC2 showed an Inhibition of 57%.
CCc1ccc(C2CCN(CCCCNC(=O)c3ccc(-c4ccc(C#N)cc4)cc3)CC2)c(OCCO)c1.Cl gave an Inhibition of 24%.
For COc1ccc2ncc(Cl)c([C@H](O)CN3CCC(NCc4cc5c(cn4)OCCO5)CC3)c2c1.Cl, the Inhibition was 10%.
Work on Cc1ccc(-c2nnc(Nc3ccc(OCC(N)=O)cc3)c3ccccc23)cc1S(=O)(=O)NCC1CCCO1 (configuration not stated) yielded an Inhibition of 0%.
Cl.Clc1ccc(CCNCCCCCCNCCc2ccc3c(c2)OCO3)cc1 showed an Inhibition of 23%.
COc1ccc(-c2ccc(CNC(=O)c3cccc(C#N)c3)c(F)c2)cc1CN1CCCN(C)CC1.O=C(O)C(F)(F)F gave an Inhibition of 8%.
For O=C(CCCCCNC(=O)c1ccc(O)c(-c2ccc(Cl)c(Cl)c2)c1)NCCN1CCCC1, the Inhibition was 0%.
In the case of O=C(NC1CCCCC1)N(Cc1ccccc1-c1ccc(CNCCc2ccccc2)cc1)C1CCN(Cc2ccccc2)CC1.O=C(O)C(F)(F)F, the Inhibition is reported as 96%.
Compound Cc1cc(N2CCCC2=O)ccc1-c1ccc(C(=O)N2CCC(Oc3cccc(Cl)c3)CC2)cc1 has an Inhibition of 34%.
With Cl.N=C(N)Nc1cccc(NC(=O)Nc2cccc(NC(=N)N)c2)c1 the Inhibition was 0%.
Cl.N=C(N)NN=Cc1ccc2c(c1)Cc1ccccc1-2 gave an Inhibition of 72%.
With CCCCCN1CCC(NS(=O)(=O)c2ccc(C(=O)Nc3cccc(C(F)(F)F)c3)cc2)C1.O=C(O)C(F)(F)F (configuration not stated) the Inhibition was 14%.
Compound COc1ccc2ncc(F)c([C@H](O)CN3CCC(NCc4ccc5c(c4)OCCO5)CC3)c2c1.Cl has an Inhibition of 1%.
CNC(=O)c1cnc(Nc2ccc(N3CCOCC3)cc2)nc1Nc1cccc(O)c1.O=C(O)C(F)(F)F gave an Inhibition of 23%.
